Unmarked numbers belong to inactive results. Records with an inconclusive call do not appear. Calls of active or inactive are those of the source. Unless noted, calls come from the whole dose curve; as a rule, active = well fitted curve in the direction sought with a large enough effect (not every such curve was filed as active); inconclusive = small, poorly fitted or top-dose-only effect, or effect the other way, or another doubt; inactive = no such curve, though single readings can be large or run the other way.
The compounds below were run against Pyruvate kinase PKM (Homo sapiens) (UniProt P14618) (assay: qHTS Assay for Activators of Human Muscle Pyruvate Kinase (AID 954;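 note: 0% = uninhibited enzyme and -100% = no enzyme or full thiadiazolimine inhibition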)). Conditions: purified human muscle pyruvate kinase, luciferase-coupled luminescence, 1 h; series mostly up to 57.5 µM; activity change, negative = inhibition: at the top concentration.
In short: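 Reaction: 0.1 nM purified PKM2 with 0.5 mM phosphoenolpyruvate and 0.1 mM ADP, room temperature, 1 h. Readout: luciferase-based ATP luminescence after stop reagent. Activators judged against a 0.3 nM enzyme column.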

Sequence of Pyruvate kinase PKM (Homo sapiens) (P14618 whole entry, looked up): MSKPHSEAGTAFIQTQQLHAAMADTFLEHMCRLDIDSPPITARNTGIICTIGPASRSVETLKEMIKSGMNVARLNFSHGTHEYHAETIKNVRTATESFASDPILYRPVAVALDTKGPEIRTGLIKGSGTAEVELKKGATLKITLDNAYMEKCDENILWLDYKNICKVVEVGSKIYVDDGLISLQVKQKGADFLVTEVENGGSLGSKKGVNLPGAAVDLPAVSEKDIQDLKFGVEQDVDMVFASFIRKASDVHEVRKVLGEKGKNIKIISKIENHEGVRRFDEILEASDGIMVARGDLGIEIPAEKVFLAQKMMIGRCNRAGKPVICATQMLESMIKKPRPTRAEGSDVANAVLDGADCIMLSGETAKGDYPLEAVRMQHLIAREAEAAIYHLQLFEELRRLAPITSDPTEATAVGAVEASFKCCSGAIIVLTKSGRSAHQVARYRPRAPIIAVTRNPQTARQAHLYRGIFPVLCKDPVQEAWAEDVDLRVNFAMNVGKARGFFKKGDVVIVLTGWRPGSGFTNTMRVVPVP

Going from `N[C@H](CCCP(=O)(O)O)C(=O)O` to `CN(C)C(N)=NCCC[C@H](N)C(=O)O`, the “activity change, negative = inhibition” value rises from -8.68% to -3.47%.

First: CN(C)c1nc2c(Br)c(Br)c(Br)c(Br)c2[nH]1
Second: Cn1c(=O)c2[nH]c(-c3ccccc3)nc2n(C)c1=O
The “activity change, negative = inhibition” value of the first is lower: -26.3% for the first, -8.51% for the second.

Compared with `NCCCCCCCCCCN`, `NCCCCC(=O)O` is lower in “activity change, negative = inhibition” value: -3.73% for the first, -29.1% for the second.

Going from `O=C1NC(O)=NC1(c1ccccc1)c1ccccc1` to `CN=c1nc(-c2ccccc2)n(-c2ccccc2)s1`, the “activity change, negative = inhibition” value falls from 10.9% to -89.5%.

Going from `Cc1cc(NC(=O)Nc2ccc3c(ccn3C)c2)sn1` to `CN1CCc2cc(NC(=O)Nc3cccnc3)ccc21`, the “activity change, negative = inhibition” value rises from -50.7% to -33.9%.

Compared with `N=C(N)SCCc1ccc(CCSC(=N)N)cc1`, `O=C1C(SCCO)=C(SCCO)C(=O)c2ccccc21` is lower in “activity change, negative = inhibition” value: 7.9% for the first, -31.6% for the second.

Going from `CCCN(CC1CC1)c1nc(C)nc(Nc2c(Cl)cc(Cl)cc2Cl)c1Cl` to `O=C(O)c1cc(=O)c2c(Cl)cc(Cl)cc2[nH]1`, the “activity change, negative = inhibition” value falls from -4.97% to -19.1%.

Going from `COc1ccccc1N1CCN(CCCCNS(=O)(=O)c2cccc3c(N(C)C)cccc23)CC1` to `COc1cccc(C(=O)NCCN2CCN(c3ccc(Cl)cc3)CC2)c1`, the “activity change, negative = inhibition” value falls from -8.81% to -19.4%.

First: CCCCN1CCC(n2c(=O)[nH]c3ccccc32)CC1
Second: Clc1ccc(N2CCN(Cc3c[nH]c4ncccc34)CC2)cc1
The “activity change, negative = inhibition” value of the first is lower: -19.1% for the first, 22.9% for the second.

Going from `O=C(Nc1ccccc1)c1cc([N+](=O)[O-])ccc1Cl` to `COc1ccc(/C=C/C(=O)Nc2ccccc2C(=O)O)cc1OC`, the “activity change, negative = inhibition” value falls from -41.8% to -83.5%.

Going from `O=C(Nc1cccc(C(=O)Nc2ccc(S(=O)(=O)O)c3cc(S(=O)(=O)O)cc(S(=O)(=O)O)c23)c1)Nc1cccc(C(=O)Nc2ccc(S(=O)(=O)O)c3cc(S(=O)(=O)O)cc(S(=O)(=O)O)c23)c1` to `Cn1cc(C2=C(c3ccc(Cl)cc3Cl)C(=O)NC2=O)c2ccccc21`, the “activity change, negative = inhibition” value rises from -68.6% to -28.4%.

First: COc1ccccc1CNCCCCCCNCCCCCCCCNCCCCCCNCc1ccccc1OC
Second: COC(=O)c1c(C)[nH]c(C)c1C(=O)c1ccccc1Cc1ccccc1
The “activity change, negative = inhibition” value of the first is lower: -24.8% for the first, -11.8% for the second.

Going from `O=Nc1ccc2oc(=O)ccc2c1` to `Cc1ccc(O)c(N=Nc2ccccc2)n1`, the “activity change, negative = inhibition” value falls from 22.2% to -113%.

Compared with `Fc1ccc(C(OCCCc2cnc[nH]2)c2ccc(F)cc2)cc1`, `N#C/C(=C\c1ccc(O)c(O)c1)C(=O)NCCCc1ccccc1` is higher in “activity change, negative = inhibition” value: -24.5% for the first, -11.3% for the second.

Compared with `CC(C)NC[C@H](O)COc1cccc2[nH]ccc12`, `c1cnc2c(c1)ccc1cccnc12` is lower in “activity change, negative = inhibition” value: 5.32% for the first, -11.3% for the second.

In the case of `NC(N)=NC(=O)c1nc(Cl)c(N2CCCCCC2)nc1N`, the “activity change, negative = inhibition” value is reported as -28.4%.

`CNCC[C@H](Oc1ccc(C(F)(F)F)cc1)c1ccccc1` was tested, and the outcome was “inactive”.

These compounds were tested against Pyruvate kinase PKM (Homo sapiens) (UniProt P14618) (assay: qHTS Assay for Inhibitors of Human Muscle Pyruvate Kinase (AID 958; active = well fitted curve in the direction sought with a large enough effect; an effect the other way counts as inactive or inconclusive)). Conditions: purified human PKM enzyme activity; series mostly up to 57.5 µM; activity change, negative = inhibition: at the top concentration.
Method: NIH Molecular Libraries Screening Centers Network [MLSCN]
NIH Chemical Genomics Center [NCGC]
Wael M. Rabeh, Lyudmila Nedyalkova and Hee-Wan Park [Structural Genomics Consortium, 100 College St. Toronto, Ontario, Canada]
Human pyruvate kinase muscle 2 enzyme was supplied as a highly purified (>95% pure) preparation by the Structural Genomics Consortium in Toronto (Ontario, Canada) and was assayed for its ability to generate ATP from ADP using phosphoenolpyruvate (PEP) as a substrate. ATP generation was detected in a coupled reaction by luciferase-mediated luminescence, an ATP-dependent process. Pyruvate kinase substrates, PEP and ADP, were present in the assay at Km and approximately […]-fold below Km respectively. The enzyme was assayed at an intermediate level of activity to screen for inhibitors and activators.
NCGC Assay Protocol Summary:
Three uL of substrate mix (final concentration, 50 mM imidazole pH 7.2, 50 mM KCl, 7 mM MgCl2, 0.5 mM PEP, 0.1 mM ADP, 0.01% Tween 20, 0.05% BSA) was dispensed into 1536 well plates. 23 nL of compound were delivered by a pin tool and 1 uL of enzyme mix (final concentration, 0.1 nM pyruvate kinase, 50 mM imidazole pH 7.2, 0.05% BSA) was added. Plates were incubated at room temperature for 1 hour. Two uL of detection and kinase stop mix (PKLight, Cambrex) was added, the plates centrifuged, and luminescence read by a ViewLux (Perkin Elmer) at 5 second exposure/plate. Data were normalized to the uninhibited and AC100 inhibition (no enzyme or 110 uM N-methyl-2,3-diphenyl-1,2,4-thiadiazol-5-imine; CID: 682802; LOPAC-S-4063). To monitor activation, 0.3 nM pyruvate kinase was included in one control column.

In the case of `Oc1cc2c(cc1O)CN(C(=S)NCCc1ccc(Cl)cc1)CCC2`, the “activity change, negative = inhibition” value is reported as 47.3%.

`CN=c1nc(-c2ccccc2)n(-c2ccccc2)s1` was tested, and the Potency was 25.1 µM (active).
With `COc1ccc(/C=C/C(=O)Nc2ccccc2C(=O)O)cc1OC` the Potency was 20 µM (active).
With `Cc1ccc(O)c(N=Nc2ccccc2)n1` the Potency was 6.31 µM (active).

These compounds were tested against Pyruvate kinase (Leishmania mexicana) (UniProt Q27686) (assay: qHTS Validation Assay for Activators of Leishmania Mexicana Pyruvate Kinase (AID 959; active = well fitted curve in the direction sought with a large enough effect; an effect the other way counts as inactive or inconclusive)). Conditions: purified L. mexicana pyruvate kinase, enzyme activity; series mostly up to 57.5 µM; activity change, positive = activation: at the top concentration.
In short: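 qHTS eight-point titrations against 0.2 nM LmPYK (E451W) in imidazole buffer pH 7.2 with 0.5 mM PEP, 0.1 mM ADP; 1 h, room temperature. Readout: PKLight luminescence, normalized to neutral DMSO wells.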

Sequence of Pyruvate kinase (Leishmania mexicana) (Q27686 2-499 E452W): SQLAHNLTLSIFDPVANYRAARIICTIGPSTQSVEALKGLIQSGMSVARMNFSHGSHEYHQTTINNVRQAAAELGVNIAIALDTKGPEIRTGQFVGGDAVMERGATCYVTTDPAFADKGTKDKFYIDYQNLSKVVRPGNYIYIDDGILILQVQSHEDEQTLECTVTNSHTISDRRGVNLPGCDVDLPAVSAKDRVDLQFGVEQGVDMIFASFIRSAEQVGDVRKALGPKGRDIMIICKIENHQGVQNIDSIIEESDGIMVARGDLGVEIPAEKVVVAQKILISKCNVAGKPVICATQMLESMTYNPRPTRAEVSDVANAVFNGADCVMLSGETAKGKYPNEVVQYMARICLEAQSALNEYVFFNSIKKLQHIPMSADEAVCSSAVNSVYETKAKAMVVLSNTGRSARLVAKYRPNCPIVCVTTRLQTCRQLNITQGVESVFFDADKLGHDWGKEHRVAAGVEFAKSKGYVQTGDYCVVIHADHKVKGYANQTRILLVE

Compared with `Cc1cc(NC(=O)Nc2ccc3c(ccn3C)c2)sn1`, `CN1CCc2cc(NC(=O)Nc3cccnc3)ccc21` is lower in “activity change, positive = activation” value: -54.4% for the first, -61.2% for the second.

Compared with `O=C(Nc1ccccc1)c1cc([N+](=O)[O-])ccc1Cl`, `COc1ccc(/C=C/C(=O)Nc2ccccc2C(=O)O)cc1OC` is lower in “activity change, positive = activation” value: -33.5% for the first, -90% for the second.

Going from `CN=c1nc(-c2ccccc2)n(-c2ccccc2)s1` to `Cc1ccc(O)c(N=Nc2ccccc2)n1`, the “activity change, positive = activation” value falls from -99.4% to -108%.

With `NC(N)=NC(=O)c1nc(Cl)c(N2CCCCCC2)nc1N` the “activity change, positive = activation” value was -34.1%.

In the case of `O=C(Nc1cccc(C(=O)Nc2ccc(S(=O)(=O)O)c3cc(S(=O)(=O)O)cc(S(=O)(=O)O)c23)c1)Nc1cccc(C(=O)Nc2ccc(S(=O)(=O)O)c3cc(S(=O)(=O)O)cc(S(=O)(=O)O)c23)c1`, the Potency is reported as 0.398 µM (active).

Reference: PubChem BioAssay (NCATS)
